Laboratory results published in PubChem BioAssay AID1159580 (chemical genetic matrix, 2015).
Hit rate of the full screen: of about 5,500 compounds, about 2,000 (36%) were called active. Another 18% or so got no clear call; they are omitted. No stated cut-off is given here; in the data, active means normalized growth mostly below about 0.91 (no sharp cut-off); inconclusive means no clear call, values can overlap the other calls; inactive means mostly above about 0.92. The list shows a part of the results.

Experiment: chemical genetic growth profiling, strain panel (AID 1159580);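 further: tested at 20 µM; growth read once vehicle control cultures reached saturation at 30 °C; 1 = growth at the plate median or of vehicle wells; lower values mean less growth of the strain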
Conditions: growth OD

Measured: normalized growth

NC(Cc1c[nH]c2ccccc12)C(=O)O (configuration not stated)
inactive: S. cerevisiae deletion strains, locus YJR075W, strain HOC1, hits give low values 1 | S. cerevisiae deletion strains, locus YKL009W, strain mrt4, hits give low values 1.01 | S. cerevisiae deletion strains, locus YKL068W, hits give low values 0.99 | S. cerevisiae deletion strains, locus YKL085W, strain MDH1 (second series), hits give low values 1.02 | S. cerevisiae deletion strains, locus YKL085W, strain MDH1, hits give low values 1.02 | S. cerevisiae deletion strains, locus YKL160W, strain elf1, hits give low values 1.02 | S. cerevisiae deletion strains, locus YKL190W, strain CNB1, hits give low values 0.989 | S. cerevisiae deletion strains, locus YKR001C, strain vps1, hits give low values 1 | S. cerevisiae deletion strains, locus YKR026C, strain gcn3, hits give low values 1.02 | S. cerevisiae deletion strains, locus YKR091W, strain srl3, hits give low values 1.02 | S. cerevisiae deletion strains, locus YLL001W, strain dnm1, hits give low values 1.02 | S. cerevisiae deletion strains, locus YLL026W, hits give low values 1.02 | S. cerevisiae deletion strains, locus YLL041C, strain sdh2, hits give low values 1.01 | S. cerevisiae deletion strains, locus YLR027C, strain aat2, hits give low values 1.01 | S. cerevisiae deletion strains, locus YLR039C, strain RIC1, hits give low values 0.991 | S. cerevisiae deletion strains, locus YLR058C, strain SHM2, hits give low values 0.975 | S. cerevisiae deletion strains, locus YLR102C, strain apc9, hits give low values 0.992 | S. cerevisiae deletion strains, locus YLR113W, strain HOG1, hits give low values 0.969 | S. cerevisiae deletion strains, locus YLR221C, strain rsa3, hits give low values 1.01 | S. cerevisiae deletion strains, locus YLR258W, strain gsy2, hits give low values 1.01 | S. cerevisiae deletion strains, locus YLR262C, strain YPT6 (second series), hits give low values 1.03 | S. cerevisiae deletion strains, locus YLR262C, strain YPT6, hits give low values 0.962 | S. cerevisiae deletion strains, locus YLR268W, strain sec22, hits give low values 1.02 | S. cerevisiae deletion strains, locus YLR320W, strain mms22, hits give low values 0.995 | S. cerevisiae deletion strains, locus YLR330W, strain CHS5, hits give low values 0.99 | S. cerevisiae deletion strains, locus YLR342W, strain FKS1 (second series), hits give low values 1.03 | S. cerevisiae deletion strains, locus YLR342W, strain FKS1, hits give low values 1.02 | S. cerevisiae deletion strains, locus YLR357W, strain rsc2, hits give low values 1.04 | S. cerevisiae deletion strains, locus YLR370C, strain arc18, hits give low values 1.02 | S. cerevisiae deletion strains, locus YLR371W, strain rom2, hits give low values 0.991 | S. cerevisiae deletion strains, locus YLR384C, strain iki3, hits give low values 1.02 | S. cerevisiae deletion strains, locus YLR418C, strain cdc73, hits give low values 1.04 | S. cerevisiae deletion strains, locus YML016C, strain PPZ1, hits give low values 0.989 | S. cerevisiae deletion strains, locus YML032C, strain rad52, hits give low values 0.992 | S. cerevisiae deletion strains, locus YML120C, strain ndi1, hits give low values 1.01 | S. cerevisiae deletion strains, locus YML124C, strain tub3, hits give low values 0.997 | S. cerevisiae deletion strains, locus YMR058W, strain fet3, hits give low values 1.02 | S. cerevisiae deletion strains, locus YMR078C, strain ctf18, hits give low values 0.979 | S. cerevisiae deletion strains, locus YMR125W, strain sto1, hits give low values 1.03 | S. cerevisiae deletion strains, locus YMR129W, hits give low values 1.02 | S. cerevisiae deletion strains, locus YMR205C, strain PFK2, hits give low values 1.03 | S. cerevisiae deletion strains, locus YMR223W, strain ubp8, hits give low values 1 | S. cerevisiae deletion strains, locus YMR231W, strain pep5, hits give low values 1.02 | S. cerevisiae deletion strains, locus YMR263W, strain SAP30, hits give low values 0.983 | S. cerevisiae deletion strains, locus YMR307W, strain GAS1, hits give low values 1.08 | S. cerevisiae deletion strains, locus YNL067W, strain RPL9B, hits give low values 0.992 | S. cerevisiae deletion strains, locus YNL071W, strain lat1, hits give low values 1.02 | S. cerevisiae deletion strains, locus YNL128W, strain TEP1, hits give low values 0.975 | S. cerevisiae deletion strains, locus YNL153C, strain GIM3, hits give low values 0.992 | S. cerevisiae deletion strains, locus YNL183C, strain NPR1, hits give low values 0.941 | S. cerevisiae deletion strains, locus YNL209W, strain ssb2, hits give low values 1.03 | S. cerevisiae deletion strains, locus YNL233W, strain BNI4, hits give low values 0.999 | S. cerevisiae deletion strains, locus YNL248C, strain rpa49, hits give low values 1.02 | S. cerevisiae deletion strains, locus YNL250W, strain rad50, hits give low values 0.975 | S. cerevisiae deletion strains, locus YNL271C, strain bni1, hits give low values 1.01 | S. cerevisiae deletion strains, locus YNL298W, strain CLA4, hits give low values 0.995 | S. cerevisiae deletion strains, locus YNL307C, strain MCK1, hits give low values 0.991 | S. cerevisiae deletion strains, locus YNL322C, strain KRE1 (second series), hits give low values 1.02 | S. cerevisiae deletion strains, locus YNL322C, strain KRE1, hits give low values 0.989 | S. cerevisiae deletion strains, locus YNR049C, strain mso1, hits give low values 1.02 | S. cerevisiae deletion strains, locus YNR052C, strain pop2, hits give low values 0.991 | S. cerevisiae deletion strains, locus YOL006C, strain TOP1, hits give low values 1.03 | S. cerevisiae deletion strains, locus YOL012C, strain htz1 2.02 | S. cerevisiae deletion strains, locus YOL147C, strain pex11, hits give low values 0.998 | S. cerevisiae deletion strains, locus YOR001W, strain rrp6, hits give low values 0.992 | S. cerevisiae deletion strains, locus YOR061W, strain CKA2, hits give low values 0.973 | S. cerevisiae deletion strains, locus YOR069W, strain VPS5, hits give low values 0.991 | S. cerevisiae deletion strains, locus YOR070C, strain gyp1, hits give low values 1.02 | S. cerevisiae deletion strains, locus YOR080W, strain dia2, hits give low values 1.02 | S. cerevisiae deletion strains, locus YOR083W, strain WHI5, hits give low values 1.01 | S. cerevisiae deletion strains, locus YOR106W, strain vam3, hits give low values 1 | S. cerevisiae deletion strains, locus YOR136W, strain idh2, hits give low values 0.992 | S. cerevisiae deletion strains, locus YOR144C, strain elg1, hits give low values 1 | S. cerevisiae deletion strains, locus YOR184W, strain ser1, hits give low values 1 | S. cerevisiae deletion strains, locus YOR231W, strain MKK1, hits give low values 0.946 | S. cerevisiae deletion strains, locus YOR265W, strain rbl2, hits give low values 1.01 | S. cerevisiae deletion strains, locus YOR270C, strain vph1, hits give low values 1.04 | S. cerevisiae deletion strains, locus YOR290C, strain snf2, hits give low values 1.01 | S. cerevisiae deletion strains, locus YOR316C, strain cot1, hits give low values 0.981 | S. cerevisiae deletion strains, locus YPL051W, strain arl3, hits give low values 1.01 | S. cerevisiae deletion strains, locus YPL055C, strain LGE1, hits give low values 0.981 | S. cerevisiae deletion strains, locus YPL078C, strain atp4, hits give low values 1.01 | S. cerevisiae deletion strains, locus YPL106C, strain sse1, hits give low values 1.02 | S. cerevisiae deletion strains, locus YPL240C, strain hsp82, hits give low values 1.02 | S. cerevisiae deletion strains, locus YPL241C, strain CIN2, hits give low values 0.995 | S. cerevisiae deletion strains, locus YPL256C, strain CLN2, hits give low values 0.963 | S. cerevisiae deletion strains, locus YPR119W, strain clb2, hits give low values 0.996 | S. cerevisiae deletion strains, locus YPR141C, strain kar3, hits give low values 0.985 | S. cerevisiae deletion strains, locus YPR163C, strain tif3, hits give low values 0.998 | S. cerevisiae deletion strains, locus YPR167C, strain met16, hits give low values 1 | S. cerevisiae deletion strains, strain wtn01, hits give low values 0.984 | S. cerevisiae strains, strain wild type, hits give low values 0.997
